# Assay outcomes (PubChem BioAssay)
# This is a sample that favours compounds with a hit; in the whole collection about 19% have one here.
# DT40 TDP1 CPT: qHTS for Inhibitors of human tyrosyl-DNA phosphodiesterase 1 (TDP1): qHTS in cells in presence of CPT; chicken DT40 Tdp1-/-;hTDP1 cells + 20 nM CPT, ATP luminescence, 48 h; Potency, µM (highest dose often 46.2 µM), actives largely listed as inhibitors; hit rate 12% among 420,000; AID 686979, 2013; further: nearly all actives have a fitted effect of over 55% in size
#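 Cell growth measured by CellTiter-Glo luminescence after a minimum 48 h, 37 C compound exposure with 20 nM CPT in Tdp1-knockout DT40 cells stably expressing hTDP1, seeded 400/well; qHTS titration format.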
# TDP1 block: qHTS Assay for Inhibitors of Tyrosyl-DNA Phosphodiesterase (TDP1); recombinant TDP1, AlphaScreen DNA substrate cleavage; Potency, µM (top dose mostly 130 µM), hits mostly inhibitors; hit rate 0.28% among 350,000; AID 485290, 2010; further: nearly all actives have a fitted effect of over 40% in size
# Target sequence (Q9NUW8 whole entry, looked up): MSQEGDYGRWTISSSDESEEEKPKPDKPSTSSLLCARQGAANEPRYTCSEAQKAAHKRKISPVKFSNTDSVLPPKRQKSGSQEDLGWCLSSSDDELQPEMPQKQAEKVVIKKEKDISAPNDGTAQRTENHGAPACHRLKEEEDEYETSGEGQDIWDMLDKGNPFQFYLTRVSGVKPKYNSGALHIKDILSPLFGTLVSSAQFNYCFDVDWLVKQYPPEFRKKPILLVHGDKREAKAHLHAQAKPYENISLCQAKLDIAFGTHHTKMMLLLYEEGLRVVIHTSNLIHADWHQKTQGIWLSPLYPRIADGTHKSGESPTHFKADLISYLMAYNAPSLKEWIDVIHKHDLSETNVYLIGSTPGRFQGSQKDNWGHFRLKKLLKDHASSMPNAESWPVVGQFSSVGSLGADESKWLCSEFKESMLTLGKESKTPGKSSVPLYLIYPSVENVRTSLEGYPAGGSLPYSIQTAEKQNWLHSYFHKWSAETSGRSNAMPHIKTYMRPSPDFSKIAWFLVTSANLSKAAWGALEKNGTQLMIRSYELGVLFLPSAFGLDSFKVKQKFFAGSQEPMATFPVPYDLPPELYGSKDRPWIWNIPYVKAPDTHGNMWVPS
#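 Recombinant human Tdp1 (E. coli-expressed, 1 nM final) preincubated with compounds 15 min at room temperature, then 5'-biotin/3'-phosphotyrosine-FITC DNA substrate (15 nM final) added for 5 min. AlphaScreen beads (10 ug/ml final) added 10 min; cleavage lowers signal.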
# IL-1B inflam inh: qHTS for Inhibitors of Inflammasome Signaling: IL-1-beta AlphaLISA Primary Screen. activity change, % at 57.5 µM. THP-1 LPS/ATP IL-1B secretion, AlphaLISA, 16 h; active compounds read low. hit rate 4.7% among 360,000; in the data active means activity change below about -50%; inconclusive means mostly about -30% to -49%
#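 Secreted IL-1B measured by AlphaLISA bead assay after 16 h compound exposure of THP-1 cells; compounds (final up to 57.5 uM) added 1 h before LPS (250 ng/mL) and ATP (1.25 mM) stimulation; lower signal means less secretion.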
# HepG2 tox-1: qHTS for Inhibitors of TGF-b: Cytotox Counterscreen | Potency, µM (top dose mostly 46.1 µM), actives largely listed as cytotoxic | AID 588856, 2011 | hit rate 0.76% among 410,000 | HepG2 CAGA-GFP viability, ATP luminescence, 18 h
#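 HepG2 CAGA-GFP cells (1000/well, DMEM with 1% FBS) received compound, then TGF-beta at 500 pg/mL final, and were incubated 18 hours at 37 degrees C. Viability was read by CellTiter-Glo luminescence. Media-only wells were set as complete cell-killing and DMSO as no toxicity.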
# TGFb inhibitor: qHTS for Inhibitors of TGF-b; HepG2 CAGA-GFP TGF-b/SMAD3 reporter, GFP fluorescence, 18 h; TGF-beta stimulated, 500 pg/mL final; Potency, µM (highest dose often 46.1 µM), hits mostly inhibitors; hit rate 1.2% among 410,000; further: nearly all actives have a fitted effect of over 65% in size
#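 Using HEPG2 CAGA-GFP reporter cells at 1000 cells/well, we pinned test compounds, stimulated with recombinant TGF-beta (500 pg/mL final) and measured total well GFP after 18 h.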
# TDP1 cell noCPT: qHTS for Inhibitors of human tyrosyl-DNA phosphodiesterase 1 (TDP1): qHTS in cells in absence of CPT | DT40 Tdp1-/- hTDP1 cells, no CPT, ATP luminescence, 48 h | Potency, µM (titrated, usually from 46.2 µM), usual class: inhibitors | hit rate 15% among 420,000 | AID 686978, 2013; further: nearly all actives have a fitted effect of over 55% in size
#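 Camptothecin absent (DMSO only). Human TDP1-complemented DT40 knockout cells, 400 cells/well, 37 °C for minimum 48 hr; ATP measured via CellTiter-Glo, 30 min dark incubation, luminescence.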
# TGFb CAGA inh: qHTS for Inhibitors of TGF-b: Confirmation of Cherry Picks | shares compounds with TGFb inhibitor | HepG2 CAGA-GFP TGF-b reporter, GFP fluorescence, 18 h; cells stimulated with TGF-beta, 500 pg/mL | Potency, µM (titrated, usually from 46.1 µM), usual class: inhibitors | hit rate 63% among 1,600 | AID 720534, 2013; further: nearly all actives have a fitted effect of over 65% in size
# HepG2 tox-2: qHTS for Inhibitors of TGF-b: Cytotox Counterscreen for Cherry Picks | shares compounds with TGFb inhibitor | HepG2 CAGA-GFP viability, ATP luminescence, 18 h; cells stimulated with TGF-beta, 500 pg/mL | Potency, µM (doses to about 46.1 µM), hits mostly inhibitors | hit rate 27% among 1,600 | AID 720535, 2013; further: nearly all actives have a fitted effect of over 70% in size
# CCL64 TGFb inh: qHTS for Inhibitors of TGF-b: CCL64 Cells Orthogonal Assay for Cherry Picks | shares compounds with TGFb inhibitor | CCL64 CAGA-GFP reporter, TGF-b stimulated, GFP fluorescence, 18 h | Potency, µM (highest dose often 46.1 µM), hits mostly inhibitors | hit rate 41% among 1,600 | AID 720536, 2013; further: nearly all actives have a fitted effect of over 65% in size
# COP TGFb inh: qHTS for Inhibitors of TGF-b: Hit Validation in HepG2 Cells using COP promoter. shares compounds with TGFb inhibitor. HepG2 COP-GFP TGF-b reporter, GFP fluorescence, 18 h; cells stimulated by added recombinant TGF-beta. Potency, µM (highest dose often 46.1 µM), usual class: inhibitors. hit rate 3% among 1,600; further: nearly all actives have a fitted effect of over 70% in size
# Hits are given with their value; 0 = inactive; ? = inconclusive; - = not tested or not shown; ! = not confirmed by another sample; [ ] = remark or other dose. Unless noted, the call rests on the fitted dose curve; in most records, active means well fitted curve in the direction sought with a large enough effect; inconclusive means small, poorly fitted or top-dose-only effect, or another doubt; inactive means no such curve, though single readings can be large; an effect the other way counts as inactive or inconclusive.
SMILES,DT40 TDP1 CPT,TDP1 block,IL-1B inflam inh,HepG2 tox-1,TGFb inhibitor,TDP1 cell noCPT,TGFb CAGA inh,HepG2 tox-2,CCL64 TGFb inh,COP TGFb inh
CC[C@]12c3[nH]c4cc(-c5ccco5)ccc4c3CCN1C(=O)[C@@H](CC(=O)NCCC1=CCCCC1)C[C@@H]2C(=O)N1CCN(C(=O)c2ccco2)CC1,21µM,0,-64,0,14µM,18µM,?,0,?,0
CCOC(=O)CN(C)C(=O)C1CCCN1C(=O)OC(C)(C)C (centres undefined),0,0,0,0,0,0,-,-,-,-
CC(=O)Nc1ncnc2c1c(-c1ccc(Cl)cc1)nn2C(C)(C)C,?,0,0,0,3.5µM,?,2.6µM,?,?,?
Cc1ccc2nc(N3CCN(C(=O)c4ccc(F)cc4)CC3)c(C#N)cc2c1,?,-,0,0,10µM,23µM,?,0,?,0
C[C@]12c3[nH]c4ccc(Cl)cc4c3CCN1C(=O)[C@@H](CC(=O)NCc1cccc(C(F)(F)F)c1)C[C@@H]2C(=O)N1CCOCC1,?,0,-56,0,10µM,?,16µM,0,15µM,0
CC1CCc2[nH]c3ccc(C(=O)N4CCCC(C(F)(F)F)C4)cc3c2C1 (centres undefined),?,0,-62,0,14µM,16µM,?,?,21µM,0
Cc1ccccc1-n1nc2c(c1NC(=O)CCCl)CSC2,?,-,0,0,0,?,-,-,-,-
Cc1ccc(S(=O)(=O)NCCc2cn3c(C)csc3n2)cc1,0,0,-,0,0,0,-,-,-,-
COc1ccc2cc([C@H](C)C(=O)N(C)Cc3ccccc3N3CCCC3)ccc2c1,23µM,0[0.0935 µM],0,0,10µM,26µM,8.2µM,?,?,0
COc1ccc(-c2nc3ccccc3o2)cc1NC(=O)c1ccc(-c2ccc(Br)cc2)o1,0,0[2.28 µM],-,0,0,0,-,-,-,-
OC(c1ccccc1)c1ncc(-c2ccccc2F)[nH]1 (centres undefined),0,-,0,0,0,0,-,-,-,-
Nc1nonc1-n1nnc(C(=O)N/N=C/c2ccc(Cl)cc2Cl)c1CN1CCCC1,0,0,0,0,0,0,-,-,-,-
C=CCC[C@H](Cc1ccc(F)cc1)C(=O)OC[C@@H](Cc1c[nH]c2ccccc12)NC(=O)[C@H](CC=C)CC(=O)N(CCO)Cc1ccccc1,18µM,0,?,0,11µM,?,12µM,?,18µM,0
O=S(Cc1ccc(Br)cc1)Cc1nnc(SCc2ccc(Br)cc2)n1-c1ccccc1 (centres undefined),12µM,0,-58,0,8.9µM,10µM,21µM,?,?,0
N#CN=c1snc(-c2ccccc2Cl)n1-c1ccc(F)cc1,?,-,-,0,0,?,-,-,-,-
Cc1ccnc(Nc2nc(-c3sc(C)nc3C)cs2)c1,15µM,-,-100,3.2µM,6.3µM,?,9.2µM,7.3µM,?,0
CN(C)c1ccc(C2NC(=O)c3ccccc3N2)cc1 (centres undefined),0,0,0,0,0,0,-,-,-,-
CCN(CC)C(=O)Cn1c(=O)n(CCc2ccccc2)c(=O)c2ccccc21,?,0,-,0,0,?,-,-,-,-
Cc1cccc(N2CCN(C(=O)C3CCN(S(=O)(=O)c4cn(C)cn4)CC3)CC2)c1C,?,0,-,0,0,?,-,-,-,-
FC(F)(F)c1cccc(-c2nc3nc(Cl)c(Cl)nc3[nH]2)c1,7.3µM,-,0,0,2.2µM,2.1µM,6.5µM,6.5µM,5.2µM,0
Cc1cccc(-c2cccc(-c3cc(=O)oc4cc5c(cc34)OCO5)c2)c1,-,0,-,-,-,-,-,-,-,-
Cc1cc2nc(-c3ccc(F)cc3)c(CC(C)(C)C)n2c(C)c1Br,26µM,-,0,0,10µM,21µM,?,?,?,0
O=C(CN1C2CCCC1CC(NC(=O)C1CCCCC1)C2)Nc1ccccc1C(F)(F)F (centres undefined),23µM,-,?,0,?,15µM,18µM,?,?,0
COc1ccc(CCNC(=O)c2ccccc2C(=O)NCCc2ccc(OC)c(OC)c2)cc1OC,0,-,0,0,0,0,-,-,-,-
CCN(CC)C(=O)[C@H]1C[C@H](CC(=O)NC/C=C(\C)CCC=C(C)C)C(=O)N2CCc3c([nH]c4cc(-c5ccco5)ccc34)[C@]12C,?,0,-65,0,8.9µM,?,?,?,13µM,0
SMILES,DT40 TDP1 CPT,TDP1 block,IL-1B inflam inh,HepG2 tox-1,TGFb inhibitor,TDP1 cell noCPT,TGFb CAGA inh,HepG2 tox-2,CCL64 TGFb inh,COP TGFb inh
O=C(Nc1ccncc1)c1cncc(Br)c1,0,0,0,0,0,0,-,-,-,-
Cn1cc(-c2cnc3c(NC=O)cc(-c4cccc(C(F)(F)F)c4)cn23)cn1,?,-,0,0,11µM,21µM,23µM,0,?,0
CCN1CCN(S(=O)(=O)c2ccc(Cl)c(C(=O)N(C)Cc3ccccc3)c2)CC1,?,0,0,0,0,0,-,-,-,-
Cc1ccc(Nc2nc(=O)c3cc([N+](=O)[O-])ccc3s2)cc1,0,-,0,0,0,0,-,-,-,-
CC(C)C(N)C(=O)NC(Cc1c[nH]c2ccccc12)C(=O)O (centres undefined),0,0,-,-,-,0,-,-,-,-
CCOC(=O)C(=O)Nc1nnc2n1CCS2,0,0,-,0,?,0,-,-,-,-
COC(=O)c1ccc(Cn2c(C)c(C(=O)NCc3ccc(Cl)c(Cl)c3)sc2=O)o1,?,-,0,0,13µM,21µM,23µM,0,0,0
